We go through 40 compounds from PubChem BioAssay (NCATS).

Results filed as inconclusive are left out. Activity calls are given as the source filed them. Calls come from the whole dose curve; as a rule, active = well fitted inhibition curve with a large enough effect; inconclusive = small, poorly fitted or top-dose-only effect; inactive = flat fitted curve, though single readings scatter.
% is set by controls: 0 for no effect and ±100 for the full control effect; potency is the fitted concentration of half-maximal effect.

This assay deals with HEK293. The assay is described as follows: Cytotoxic Profiling of Annotated Libraries Using Quantitative High-Throughput Screening (AID 1296008). Note: nearly all actives have a fitted effect of over 60% in size. The note with it: Five cell lines viability, CellTiter-Glo ATP luminescence, 48-72 h; max response: active compounds read low. The procedure, abridged:
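Cells exposed to compounds for 48 or 72 hr at 37 degrees Celsius. Viability read as ATP-coupled luminescence with CellTiter-Glo after 10 min at room temperature.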
For the compound `CC1(C)C2CC(OC3OC(COC4OCC(O)(CO)C4O)C(O)C(O)C3O)C1(C)CC2O` (stereo not given), the max response was -3.81% (inactive).

As to `Cc1ccc(C(=O)Nc2noc3ccccc23)cc1`, the Potency is 18.4 µM (active).

As for `C[C@@H]1CCN(C(=O)N2CCCC2)C[C@@H]1N(C)c1ncnc2[nH]ccc12`, the max response is -16.9% (inactive).

As to `CC(=O)O[C@@H]1CC(C)=C2[C@H]1[C@H](C)CC[C@H]2/C=C(\C)C(=O)O`, the max response is -2.45% (inactive).

In the case of `C=C(C)C(=O)O[C@H]1CC2=CC(C/C(C)=C\[C@H]3OC(=O)C(=C)[C@H]13)OC2=O` (stereo not given in full), the Potency is 4.53 µM (active).

For `COC(=O)CC(C)(O)CC(=O)OCc1ccc(O[C@@H]2O[C@H](CO)[C@@H](O)[C@H](O)[C@H]2O)cc1` (stereo not given in full), the call was inactive.

For `CC[C@@H](N)CNc1ccnc(-c2cc(-c3cnn(C)c3)ccc2O)n1`, the Potency is 5.17 µM (active).

Turning to `CC1(CCOC2OC(CO)C(O)C(O)C2O)CCC23OC2(C1)C(O)CC1C(C)(C(=O)O)CCCC13C` (stereo not given), the max response was -6.41% (inactive).

As to `O=C(CC1C(=O)Nc2ccccc21)OC[C@H]1O[C@@H](OCCc2ccc(O)cc2)[C@H](O)[C@@H](O)[C@@H]1O` (stereo not given in full), the max response was 1.16% (inactive).

As to `COC1C(CO)OC(n2cnc3c(=O)[nH]cnc32)C1O` (stereo not given), the max response is 0.852% (inactive).

`COC(=O)c1cc(OC)cc(OC)c1C(=O)c1c(OC)cc2c(c1O)C1CCCC(C)(O2)O1` (stereo not given): the max response was -5.64% (inactive).

Take `Cc1[nH]c2ccccc2c1C1=C(NCCc2ccc(F)cc2)C(=O)N(C)C1=O`: the max response was -22.2% (inactive).

In the case of `CCCC(=O)O[C@@H]1[C@@H]2[C@@H](OC(C)=O)[C@]3(C)C(=O)[C@H]4[C@@H](OC(C)=O)C(C)(C)C[C@H]4[C@]3(C)C(=O)[C@@]2(OC(C)=O)C[C@@H]1C`, the max response is 3.97% (inactive).

For the compound `COC1=CC(=O)CC(C)C12Oc1cc(OC)cc(O)c1C2=O` (stereo not given), the max response was 0.0359% (inactive).

In the case of `C=C(C)C(=O)OC1C(OC(C)=O)/C(C=O)=C\CC/C(CO)=C/C2OC(=O)C(=C)C21` (stereo not given), the Potency was 5.63 µM (active).

Turning to `CC(=O)N[C@H]1[C@H](O[C@H]2CC[C@@]3(C)C(CC[C@]4(C)C3CC=C3C5CC(C)(C)CC[C@]5(C(=O)O)[C@H](O)C[C@]34C)C2(C)C)O[C@H](CO[C@@H]2OC[C@H](O)[C@H](O)[C@H]2O[C@@H]2OC[C@@H](O)[C@H](O)[C@H]2O)[C@@H](O)[C@@H]1O` (stereo not given in full), the max response was -1.2% (inactive).

In the case of `CC(=O)OC1C(O)CC2(C)C(CCC(C)C23Cc2c(O)cc(CO)c(C=O)c2O3)C1(C)C` (stereo not given), the max response was -11.5% (inactive).

As for `CO/N=C(/C(=O)N[C@@H]1C(=O)N2C(C(=O)O)=C(Cn3ccc(=N)n3CCO)CS[C@H]12)c1csc(N)n1`, the max response is -94.3% (inactive).

With `C[C@@H]1O[C@@H](O[C@H]2[C@H](O)[C@@H](O)[C@H](O[C@H]3[C@H](O[C@H]4CC[C@@]5(C)C(=CC[C@@H]6C5CC[C@]5(C)[C@@H]7[C@H](C[C@@H]65)O[C@]5(CC[C@@](C)(CO[C@@H]6O[C@H](CO)[C@@H](O)[C@H](O)[C@H]6O)O5)[C@H]7C)C4)O[C@H](CO)[C@@H](O)[C@@H]3O)O[C@@H]2CO)[C@H](O)[C@H](O)[C@H]1O` (stereo not given in full), the Potency is 1.23 µM (active).

Consider `C[C@H]1[C@H](O)O[C@@H]2O[C@@]3(C)CC[C@H]4[C@H](C)CC[C@@H]1[C@@]24OO3`, for which the Potency was 1.84 µM (active).

`COC(=O)C1=CO[C@@H](O[C@@H]2O[C@H](CO)[C@@H](O)[C@H](O)[C@H]2O)[C@@H]2C(COC(C)=O)=C[C@H](O)[C@H]12`: the max response was -2.65% (inactive).

In the case of `O=C(OC1C=C(CO)C2C(OC3OC(CO)C(O)C(O)C3O)OC=CC12)c1ccc(O)cc1` (stereo not given), the max response is -4.58% (inactive).

`C[C@H]1C(=O)N2c3ccccc3[C@@]3(O)C[C@@H]4C(=O)N[C@](C)(c5nc6ccccc6c(=O)n54)N1[C@@H]23`: the max response was -0.775% (inactive).

Consider `C=C(F)c1sc(CNCCCNc2cc(=O)c3ccccc3[nH]2)c(C)c1Br`, for which the Potency is 6.51 µM (active).

As to `Cc1nc([C@](C)(O)CO)sc1-c1cnc(N)c(O[C@H](C)c2cc(F)ccc2-n2nccn2)c1`, the Potency was 13 µM (active).

For the compound `CC(=O)OC1/C(C)=C/C(=O)C(OC(C)=O)C(C)(C)/C=C/C(C)C(=O)C2(OC(C)=O)CC(C)C(OC(=O)c3ccccc3)C12` (stereo not given), the max response is -22.9% (inactive).

As to `C=C(C)C(=O)OC1CC2(C)OC(=CC2=O)C(=C)CC2OC(=O)C(COC)C12` (stereo not given), the Potency was 7.18 µM (active).

As for `CC(C)=CCC/C(C)=C/Cc1ccc(O)c(C2OC(=O)c3cc(C(=O)O)cc(O)c32)c1O` (stereo not given), the max response is 0.876% (inactive).

For `O=C(c1ccccc1)c1ccc2nc(NC(=O)c3csc(C4CCN(c5ncnc6ccsc56)CC4)n3)[nH]c2c1`, the Potency is 5.17 µM (active).

In the case of `CNC(C)C(=O)NC(C(=O)N1CCCC1c1nc(C(=O)c2ccc(F)cc2)cs1)C1CCCCC1` (stereo not given), the Potency was 14.6 µM (active).

On to `Cc1ncc(CCCN(C)C)cc1Nc1ncc2c(n1)-c1ccc(C(F)(F)F)cc1NC(=S)C2`, for which the max response is -92.5% (inactive).

For the compound `COc1ccc(C(=O)C2CCN(CC(=O)N(Cc3nc4c(c(=O)[nH]3)COCC4)CC3CC3)CC2)cc1`, the max response was -4.04% (inactive).

Turning to `CNCc1ccc(-c2cc(-c3nc(-c4ccc(S(=O)(=O)C(C)C)cc4)cnc3N)on2)cc1`, the Potency is 1.16 µM (active).

As to `O=C(/C=C\n1cnc(-c2cc(C(F)(F)F)cc(C(F)(F)F)c2)n1)N1CC(F)(F)C1`, the Potency is 1.3 µM (active).

Turning to `CC(=O)O[C@H]1C(=O)[C@@]2(C)[C@H]([C@H](OC(=O)c3ccccc3)[C@]3(O)C[C@H](OC(=O)[C@H](O)[C@@H](NC(=O)c4ccccc4)c4ccccc4)C(C)=C1C3(C)C)[C@]1(OC(C)=O)CO[C@@H]1C[C@@H]2O`, the Potency was 0.0055 µM (active).

On to `C=CC(=O)Nc1cc(Nc2ncc(Cl)c(-c3c[nH]c4ccccc34)n2)c(OC)cc1N(C)CCN(C)C`, for which the Potency is 2.06 µM (active).

As for `Cc1c[nH]c2nccc(Oc3c(F)cc(Nc4cc(Cl)nc(N)n4)cc3F)c12`, the Potency is 5.8 µM (active).

For the compound `COc1cc(O)c2c(c1)C1=C[C@H](O)[C@@H](O)C[C@]1(C)OC2=O`, the outcome was inactive.

Consider `CCCC(=O)NCCc1csc(-c2ccc(Cl)cc2)n1`, for which the Potency is 16.4 µM (active).

In the case of `COc1cc(O)c2c(c1)C1=CC(O)C(O)CC1(C)OC2=O` (stereo not given), the max response was -5.55% (inactive).
